Measured values reported in PubChem BioAssay (NCATS).
Inconclusive results are not listed. The source made the active and inactive calls. The call rests on the fitted dose curve; in most records, active means well fitted inhibition curve with a large enough effect; inconclusive means small, poorly fitted or top-dose-only effect; inactive means flat fitted curve, though single readings scatter.

System: NIH3T3
Assay: qHTS assay to identify novel small-molecules to repurpose for Merkel cell carcinoma treatment (AID 1296009); further: nearly all actives have a fitted effect of over 60% in size
Details: MCC and control cell lines, CellTiter-Glo viability, 72 h; at 44.8 µM (top of the series) unless noted
How it was run: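 Cell viability, measured as CellTiter-Glo luminescence, was normalized between DMSO and no-cell wells. The cells had been exposed to 8- or 11-point compound dilutions for 72 hr at 37 degree celsius.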

Structure (SMILES) | outcome
COC(=O)C1=CO[C@@H](O[C@@H]2O[C@H](CO[C@@H]3O[C@H](CO)[C@@H](O)[C@H](O)[C@H]3O)[C@@H](O)[C@H](O)[C@H]2O)[C@@H]2C(CO)=CC[C@H]12 | inactive [at 17.4 µM]
CSCC1OC(n2cnc3c(=O)[nH]cnc32)C(O)C1O (configuration not stated) | inactive
COc1cc(C)c(C(=O)OC2C(C)OC(OC3CCC(C)C4C3C=C(C)C3/C(C)=C\CC/C(C)=C/C5(C)C=C(C(=O)O)C(C)CC56OC(=O)/C(=C(\O)C34C)C6=O)C(O)C2O)c(OC)c1 (configuration not stated) | inactive [at 9.27 µM]
OC[C@H]1O[C@@H](OCc2ccccc2)[C@H](O[C@@H]2OC[C@@H](O)[C@H](O)[C@H]2O)[C@@H](O)[C@@H]1O | inactive [at 17.4 µM]
Nc1ccc(-n2nc(C(F)(F)F)cc2C(F)(F)F)cc1 | inactive
Oc1ccc(CC2NCCc3cc(O)c(O)cc32)cc1 (configuration not stated) | inactive
NCCCCN(Cc1nc2ccccc2[nH]1)[C@H]1CCCc2cccnc21 | inactive [at 17.4 µM]
C/C(=C\C1CCC(C)C2CCC3(C)OC123)C(=O)O (configuration not stated) | inactive
CC1=C2C3OC(=O)C(C)C3(O)CCC2(C)CCC1 (configuration not stated) | inactive
O=C(N[C@H](Cc1ccccc1)C(=O)O)c1sc2cc(F)ccc2c1Cl | inactive
CC(=O)c1ccc(O[C@@H]2O[C@H](CO[C@@H]3OC[C@@H](O)[C@H](O)[C@H]3O)[C@@H](O)[C@H](O)[C@H]2O)cc1 | inactive [at 17.4 µM]
C=C1C[C@H](O)[C@@H](O)[C@@]2(C)C1[C@@H](O)[C@H]1OC(=O)C3[C@@H](C)[C@@H](O)[C@H](O)C2[C@]31C (some centres not stated) | inactive
